# Experimental data taken from PubChem BioAssay (EPA / NIEHS).
# Inconclusive results are not listed. The source made the active and inactive calls. How the source made its calls: active means hit-call score of the fitted dose curve at least 0.9, where 1 is the maximum; inconclusive means response in the unintended direction; inactive means score below 0.9.
# Experiments:
# [1] = molecular target: GAL4 Transcription Factor (Internal Marker), GAL4 (gene 855828) (UniProt P04386); experiment: ATG_GAL4_XSP1: Attagene TRANS-FACTORIAL Multi-Species (XSP1) HepG2 Assay for GAL4 Transcription Factor (Internal Marker) (AID 2283789)
# GAL4 Transcription Factor (Internal Marker), GAL4 (gene 855828), sequence (P04386 whole entry, looked up, the tested form may be a part): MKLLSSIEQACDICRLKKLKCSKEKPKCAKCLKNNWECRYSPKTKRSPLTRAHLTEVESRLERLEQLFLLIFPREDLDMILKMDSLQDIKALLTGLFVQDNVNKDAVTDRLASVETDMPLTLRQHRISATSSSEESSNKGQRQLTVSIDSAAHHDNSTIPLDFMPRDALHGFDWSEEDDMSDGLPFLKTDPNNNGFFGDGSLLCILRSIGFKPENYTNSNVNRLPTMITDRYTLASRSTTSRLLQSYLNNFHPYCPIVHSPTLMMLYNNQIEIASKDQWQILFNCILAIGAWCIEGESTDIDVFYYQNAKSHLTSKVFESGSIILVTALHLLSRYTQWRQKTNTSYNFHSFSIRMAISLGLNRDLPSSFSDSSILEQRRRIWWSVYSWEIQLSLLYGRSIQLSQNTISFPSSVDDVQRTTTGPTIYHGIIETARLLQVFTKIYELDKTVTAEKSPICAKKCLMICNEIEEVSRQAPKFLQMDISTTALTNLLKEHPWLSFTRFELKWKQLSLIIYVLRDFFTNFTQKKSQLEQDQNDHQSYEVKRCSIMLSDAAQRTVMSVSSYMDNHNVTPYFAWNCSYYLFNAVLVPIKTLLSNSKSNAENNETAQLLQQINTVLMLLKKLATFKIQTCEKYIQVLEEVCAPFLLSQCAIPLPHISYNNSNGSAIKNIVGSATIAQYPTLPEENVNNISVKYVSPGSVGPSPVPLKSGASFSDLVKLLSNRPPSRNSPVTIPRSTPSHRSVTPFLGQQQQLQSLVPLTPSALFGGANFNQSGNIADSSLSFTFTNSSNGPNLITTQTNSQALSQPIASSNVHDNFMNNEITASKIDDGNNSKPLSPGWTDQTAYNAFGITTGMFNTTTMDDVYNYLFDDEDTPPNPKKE
# Method in brief: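 HepG2 cells transiently transfected with multiplexed GAL4-UAS reporter units were exposed for 24 h with 3 nM 6-alpha-fluorotestosterone present. Reporter mRNA was quantified by RT-PCR, FAM labelling, HpaI digestion and capillary electrophoresis; background-control readout, gain-of-signal versus DMSO.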
# [2] = ATG_M_06_XSP1: Attagene TRANS-FACTORIAL Multi-Species (XSP1) HepG2 Assay for M06 Transcription Factor (Internal Marker) (AID 2283790)
# Method in brief: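 Transfected HepG2 multi-reporter system treated 24 h in the presence of 3 nM 6-alpha-fluorotestosterone. The M06 internal marker transcript was quantified by RT-PCR with capillary electrophoresis as a background control, and gain of signal was scored versus DMSO.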
# [3] = ATG_M_61_XSP1: Attagene TRANS-FACTORIAL Multi-Species (XSP1) HepG2 Assay for M61 Transcription Factor (Internal Marker) (AID 2283797)
# Method in brief: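 HepG2 cells transiently transfected with multiplexed GAL4-driven reporter units, dosed 24 h with 3 nM 6-alpha-fluorotestosterone present. Reporter mRNA quantified by RT-PCR, 6-FAM labelling, HpaI digestion and capillary electrophoresis; internal-marker background control, gain of signal versus DMSO.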
# [4] = ATG_M_32_XSP1: Attagene TRANS-FACTORIAL Multi-Species (XSP1) HepG2 Assay for M32 Transcription Factor (Internal Marker) (AID 2283799)
# Protocol: ATG_XSP1_multi-species_TRANS is a cell-based, multiplexed assay created by modifying the existing Attagene TRANS-FACTORIAL system to include a panel of nuclear receptors from some or all the following species: human (Homo sapiens), mouse (Mus musculus), frog (Xenopus laevis), zebrafish (Danio rerio), chicken (Gallus gallus), and turtle (Chrysemys picta). The ECOTOX-FACTORIAL format uses HepG2, a human liver cell line, with measurements taken at 24 hours after chemical dosing in a 24-well plate. Xsp1 included 3 nM 6-alpha-fluorotestosterone to partially stimulate the androgen receptor.ATG_M_32_XSP1 is one of 29 assay components measured or calculated from the ATG_XSP1_multi-species_TRANS assay. It is designed to make measurements of mRNA induction, a form of inducible reporter, as detected with fluorescence intensity signals by Reverse transcription polymerase chain reaction (RT-PCR) and Capillary electrophoresis technology.This assay endpoint, ATG_M_32_XSP1, was analyzed in the positive analysis fitting direction relative to DMSO as the negative control and baseline of activity. […] Furthermore, this assay endpoint can be referred to as a secondary readout, because this assay has produced multiple assay endpoints where this one serves a background control function. […]
# [5] = molecular target: Peroxisome proliferator-activated receptor gamma (Homo sapiens) (UniProt P37231); experiment: ATG_hPPARg_XSP1: Attagene TRANS-FACTORIAL Multi-Species (XSP1) HepG2 Assay for human Peroxisome Proliferator-activated Receptor gamma (PPARg) (AID 2283800)
# Peroxisome proliferator-activated receptor gamma (Homo sapiens), sequence (P37231 whole entry, looked up, the tested form may be a part): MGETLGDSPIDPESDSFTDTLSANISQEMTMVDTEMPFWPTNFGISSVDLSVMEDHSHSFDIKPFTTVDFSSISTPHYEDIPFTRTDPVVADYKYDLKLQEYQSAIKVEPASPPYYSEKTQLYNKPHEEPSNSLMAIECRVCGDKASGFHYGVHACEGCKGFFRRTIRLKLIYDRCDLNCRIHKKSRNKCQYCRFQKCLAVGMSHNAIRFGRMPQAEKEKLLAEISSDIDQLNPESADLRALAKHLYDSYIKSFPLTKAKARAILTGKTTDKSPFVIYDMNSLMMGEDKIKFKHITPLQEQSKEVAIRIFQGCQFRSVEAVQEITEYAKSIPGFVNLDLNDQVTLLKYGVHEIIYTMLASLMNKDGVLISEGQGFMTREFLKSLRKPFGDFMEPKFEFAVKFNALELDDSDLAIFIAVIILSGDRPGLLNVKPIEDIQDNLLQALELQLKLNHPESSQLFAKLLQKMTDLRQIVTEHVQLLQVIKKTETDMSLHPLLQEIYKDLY
# Method in brief: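 HepG2 cells transiently transfected with GAL4-UAS reporter units carrying chimeric NR-Gal4 proteins; 3 nM 6-alpha-fluorotestosterone present. After 24 h dosing, reporter mRNA quantified by RT-PCR and capillary electrophoresis; gain of signal relative to DMSO.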
# [6] = test system: zebrafish Peroxisome Proliferator-activated Receptor gamma (PPARg), gene 557037; experiment: ATG_zfPPARg_XSP1: Attagene TRANS-FACTORIAL Multi-Species (XSP1) HepG2 Assay for zebrafish Peroxisome Proliferator-activated Receptor gamma (PPARg) (AID 2283801)
# Method in brief: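 HepG2 cells transiently transfected with GAL4-UAS reporter units including a zebrafish PPARg–GAL4 chimera, dosed 24 h with 3 nM 6-alpha-fluorotestosterone present. Reporter mRNA quantified by RT-PCR, FAM labelling, HpaI digestion and capillary electrophoresis; induction versus DMSO.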
# [7] = molecular target: mouse Peroxisome Proliferator-activated Receptor gamma (PPARg), Pparg (gene 19016) (UniProt P37238); experiment: ATG_mPPARg_XSP1: Attagene TRANS-FACTORIAL Multi-Species (XSP1) HepG2 Assay for mouse Peroxisome Proliferator-activated Receptor gamma (PPARg) (AID 2283802)
# mouse Peroxisome Proliferator-activated Receptor gamma (PPARg), Pparg (gene 19016), sequence (P37238 whole entry, looked up, the tested form may be a part): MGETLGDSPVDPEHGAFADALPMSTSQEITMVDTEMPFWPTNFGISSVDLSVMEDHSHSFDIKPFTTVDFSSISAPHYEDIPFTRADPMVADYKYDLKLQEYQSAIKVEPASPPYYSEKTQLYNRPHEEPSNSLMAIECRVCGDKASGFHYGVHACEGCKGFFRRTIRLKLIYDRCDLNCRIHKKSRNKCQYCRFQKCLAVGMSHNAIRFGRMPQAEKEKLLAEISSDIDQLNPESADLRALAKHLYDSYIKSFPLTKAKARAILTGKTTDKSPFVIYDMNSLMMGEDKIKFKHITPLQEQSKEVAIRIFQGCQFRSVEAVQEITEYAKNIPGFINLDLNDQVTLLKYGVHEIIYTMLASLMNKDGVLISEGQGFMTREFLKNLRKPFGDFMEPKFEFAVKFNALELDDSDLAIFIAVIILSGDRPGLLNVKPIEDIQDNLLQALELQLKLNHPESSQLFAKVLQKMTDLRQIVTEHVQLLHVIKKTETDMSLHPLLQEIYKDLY
# Method in brief: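 HepG2 cells transiently transfected with GAL4-UAS reporter units driven by mouse PPARg–GAL4 chimera; 3 nM 6-alpha-fluorotestosterone present. After 24 h dosing, reporter mRNA quantified by RT-PCR, fluorescent labelling and capillary electrophoresis; gain of signal versus DMSO.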
# [8] = molecular target: Nuclear receptor subfamily 1 group I member 2 (Mus musculus) (UniProt O54915); experiment: ATG_mPXR_XSP1: Attagene TRANS-FACTORIAL Multi-Species (XSP1) HepG2 Assay for mouse Pregnane X Receptor (PXR) (AID 2283803)
# Nuclear receptor subfamily 1 group I member 2 (Mus musculus), sequence (O54915 whole entry, looked up, the tested form may be a part): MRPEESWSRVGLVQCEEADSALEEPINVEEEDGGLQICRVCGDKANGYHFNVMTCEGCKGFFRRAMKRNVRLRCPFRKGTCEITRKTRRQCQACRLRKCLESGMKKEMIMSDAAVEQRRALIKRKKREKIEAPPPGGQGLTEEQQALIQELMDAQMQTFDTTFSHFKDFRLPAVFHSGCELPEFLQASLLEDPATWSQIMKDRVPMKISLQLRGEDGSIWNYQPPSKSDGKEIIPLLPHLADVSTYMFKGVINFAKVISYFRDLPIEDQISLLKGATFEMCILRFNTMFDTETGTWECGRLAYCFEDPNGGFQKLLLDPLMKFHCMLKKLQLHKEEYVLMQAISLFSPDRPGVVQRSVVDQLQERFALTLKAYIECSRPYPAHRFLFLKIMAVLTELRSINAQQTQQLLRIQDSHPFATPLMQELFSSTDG
# Method in brief: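 Transiently transfected HepG2 cells expressing a receptor-Gal4 chimera drive a GAL4-UAS reporter; 3 nM 6-alpha-fluorotestosterone included. Reporter mRNA read 24 h post-dose by RT-PCR and capillary electrophoresis; gain of signal relative to DMSO.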
# [9] = molecular target: frog Thyroid hormone Receptor alpha (TRa), thra-a (gene 397942) (UniProt P15204); experiment: ATG_frTRa_XSP1: Attagene TRANS-FACTORIAL Multi-Species (XSP1) HepG2 Assay for frog Thyroid hormone Receptor alpha (TRa) (AID 2283804)
# frog Thyroid hormone Receptor alpha (TRa), thra-a (gene 397942), sequence (P15204 whole entry, looked up, the tested form may be a part): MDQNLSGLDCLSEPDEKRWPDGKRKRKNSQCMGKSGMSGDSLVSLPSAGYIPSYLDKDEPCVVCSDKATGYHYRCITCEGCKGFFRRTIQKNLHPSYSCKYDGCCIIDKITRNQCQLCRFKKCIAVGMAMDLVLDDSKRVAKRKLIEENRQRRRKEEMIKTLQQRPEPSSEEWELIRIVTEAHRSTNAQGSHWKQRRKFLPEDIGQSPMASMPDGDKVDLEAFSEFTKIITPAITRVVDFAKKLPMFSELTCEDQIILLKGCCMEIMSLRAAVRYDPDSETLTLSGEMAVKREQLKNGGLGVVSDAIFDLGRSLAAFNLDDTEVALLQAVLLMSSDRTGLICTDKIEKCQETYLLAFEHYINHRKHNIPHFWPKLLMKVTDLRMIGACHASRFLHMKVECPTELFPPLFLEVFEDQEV
# Method in brief: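 HepG2 cells transiently transfected with frog TRa-GAL4 chimeric reporter units, dosed 24 hr with 3 nM 6-alpha-fluorotestosterone present; reporter mRNA quantified by RT-PCR, fluorescent labelling and capillary electrophoresis, gain of signal versus DMSO.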
# [10] = molecular target: Estrogen receptor beta (Homo sapiens) (UniProt Q92731); experiment: ATG_hERb_XSP1: Attagene TRANS-FACTORIAL Multi-Species (XSP1) HepG2 Assay for human Estrogen Receptor (ESR2) (AID 2283788)
# Estrogen receptor beta (Homo sapiens), sequence (Q92731 whole entry, looked up, the tested form may be a part): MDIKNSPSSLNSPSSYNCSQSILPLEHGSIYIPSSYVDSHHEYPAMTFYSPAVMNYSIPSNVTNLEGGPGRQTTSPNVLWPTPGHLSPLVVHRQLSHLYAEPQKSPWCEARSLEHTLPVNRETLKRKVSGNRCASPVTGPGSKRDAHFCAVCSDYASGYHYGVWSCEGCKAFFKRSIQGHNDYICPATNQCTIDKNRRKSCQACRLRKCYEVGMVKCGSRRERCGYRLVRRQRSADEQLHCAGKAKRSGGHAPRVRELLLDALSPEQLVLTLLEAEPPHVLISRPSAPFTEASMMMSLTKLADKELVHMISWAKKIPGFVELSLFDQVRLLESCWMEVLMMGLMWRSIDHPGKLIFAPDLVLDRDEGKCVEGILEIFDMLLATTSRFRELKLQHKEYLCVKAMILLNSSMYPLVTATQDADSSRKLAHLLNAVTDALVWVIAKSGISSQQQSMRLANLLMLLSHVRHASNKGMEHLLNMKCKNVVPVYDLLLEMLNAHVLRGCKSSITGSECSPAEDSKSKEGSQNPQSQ
# Method in brief: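 Measured endpoint is transcriptional gain of signal from a GAL4-UAS reporter controlled by chimeric ERβ in HepG2 liver cells. Exposure lasts 24 h alongside 3 nM 6-alpha-fluorotestosterone, with DMSO as negative control.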
Compound,outcome [1],outcome [2],outcome [3],outcome [4],outcome [5],outcome [6],outcome [7],outcome [8],AC50 [9],AC50 [10],AC50 [7],AC50 [8],outcome [9]
CCN(CC)CCOc1ccc(C(=C(Cl)c2ccccc2)c2ccccc2)cc1,inactive,inactive,inactive,inactive,inactive,inactive,inactive,inactive,945 nM (active),,,,
CC(=O)O[C@]1(C(C)=O)CC[C@H]2[C@@H]3C=C(Cl)C4=CC(=O)[C@@H]5C[C@@H]5[C@]4(C)[C@H]3CC[C@@]21C,,inactive,inactive,,inactive,,,,,8.21 µM (active),20.2 µM (active),347 nM (active),inactive
